Results on 27 compounds are retold here after PubChem BioAssay (NCATS).

Test [1] is described as follows: qHTS of pediatric cancer cell lines to identify multiple opportunities for drug repurposing: Primary screen for RD cells (AID 1347104). Note: nearly all actives have a fitted effect of over 55% in size. The gist of the method:
(§1)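 ATP-based luminescence (CellTiter-Glo) quantifies viability after a 48-hour exposure. Compounds are dosed across 8 or 11 final concentrations; DMSO and 2.3 µM bortezomib serve as controls.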

Test [2] can be described thus: qHTS of pediatric cancer cell lines to identify multiple opportunities for drug repurposing: Primary screen for MG 63 (6-TG R) cells (AID 1347105). Note: nearly all actives have a fitted effect of over 50% in size. The gist of the method:
as §1
(In general: Quantitative high-throughput screening tests each substance at several concentrations.)

Test [3] is described as follows: qHTS of pediatric cancer cell lines to identify multiple opportunities for drug repurposing: Primary screen for control Hh wild type fibroblast cells (AID 1347106).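 Note: series mostly up to about 46 µM; a drop in luminescence marks cytotoxicity and a rise apparent proliferation; nearly all actives have a fitted effect of over 55% in size.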 The gist of the method: (§2)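 Viability after 48 h compound treatment at 37C, 500-1,000 cells/well, read as ATP luminescence with CellTiter-Glo. Primary screens used 11-point (MIPE, 0.78 nM-46 µM) or 8-point (NPC, 0.59 nM-46 µM) final concentrations; follow-up screens used 11-point dilutions.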

The nature of test [4]: qHTS of pediatric cancer cell lines to identify multiple opportunities for drug repurposing: Primary screen for Rh30 cells (AID 1347107). Note: series mostly up to about 46 µM; nearly all actives have a fitted effect of over 75% in size. The gist of the method:
as §2

A short description of test [5]: qHTS of pediatric cancer cell lines to identify multiple opportunities for drug repurposing: Primary screen for Rh41 cells (AID 1347108).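 Note: series mostly up to about 46 µM; luminescence drop marks cytotoxic hits; nearly all actives have a fitted effect of over 70% in size.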 The method, boiled down: as §1
The nature of test [6]: qHTS of pediatric cancer cell lines to identify multiple opportunities for drug repurposing: Confirmatory screen for NB1643 cells (AID 1347109). Note: nearly all actives have a fitted effect of over 45% in size. Note: potency is the fitted concentration of half-maximal effect. The method, boiled down:
as §2

The nature of test [7]: qHTS of pediatric cancer cell lines to identify multiple opportunities for drug repurposing: Confirmatory screen for A673 cells (AID 1347110). Note: potency is the fitted concentration of half-maximal effect; nearly all actives have a fitted effect of over 65% in size. The gist of the method:
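Cells plated at 500-1,000/well were treated five hours later with multi-point dilutions up to 46 µM final. After two days, CellTiter-Glo was added and luminescence read.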

A short description of test [8]: qHTS of pediatric cancer cell lines to identify multiple opportunities for drug repurposing: Confirmatory screen for BT-12 cells (AID 1347112). Note: nearly all actives have a fitted effect of over 55% in size. The gist of the method:
as §2

Test [9] can be described thus: qHTS of pediatric cancer cell lines to identify multiple opportunities for drug repurposing: Confirmatory screen for SK-N-MC cells (AID 1347111).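 Note: cells exposed to compound for 48 h before the readout; nearly all actives have a fitted effect of over 70% in size.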 Note: potency is the fitted concentration of half-maximal effect. The gist of the method:
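SK-N-MC cells at 500-1,000 cells/well in growth media were pre-incubated 5 h, then exposed to compounds at 11-point dilutions for 48 h at 37 degrees C, 5% CO2. Viability was read as CellTiter-Glo luminescence.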

Each structure is given as a SMILES string. Inconclusive results are not listed. The source made the active and inactive calls. Calls come from the whole dose curve; as a rule, active = well fitted curve in the direction sought with a large enough effect; inconclusive = small, poorly fitted or top-dose-only effect, or another doubt; inactive = no such curve, though single readings can be large; an effect the other way counts as inactive or inconclusive.

Take `Cc1c(N)cccc1C(F)(F)F`: the Potency result in [1], in test [2], in test [3], in [4] and in [5] was “inactive” throughout.
With `Nc1nc(=O)n([C@@H]2O[C@H](CO)[C@@H](O)[C@@H]2F)cc1I`, the Potency result in test [1], in [2], in test [3], in test [4] and in [5] was “inactive” each time.
In the case of `Clc1ccc2c(c1)Nc1ccccc1S2`, the Potency result in [1], in [3] and in [4] was “inactive” throughout.
Consider `CN(C)CCCOC1(Cc2ccccc2)CCCCCC1`, for which the Potency result in test [1], in test [2], in test [4] and in [5] was “inactive” each time.
With `OC(CCCN1CCCCC1)(c1ccccc1)c1ccccc1`, the Potency result in test [1], in test [2], in [3], in test [4] and in test [5] was “inactive” each time.
Turning to `CCCOc1ccc2c(c1)CC[C@@H]1[C@@H]2CC[C@]2(C)C(OC)CC[C@@H]12` (stereo partly specified), the Potency entry in [1], in test [2], in test [3], in test [4] and in test [5] was “inactive” throughout.
Take `CC(C)Cc1ccc(C(C)C(=O)OCc2ccccn2)cc1` (stereo unspecified): the Potency entry in test [1], in [2] and in test [4] was “inactive” in each case.
For `CCC(C(=O)OCCN1CCOC(c2ccccc2)C1C)c1ccccc1` (stereo unspecified), the Potency entry in [1], in test [2], in test [4] and in test [5] was “inactive” in each case.
In the case of `CCCCN(CCCC)C(C(N)=O)c1ccc(OC)cc1` (stereo unspecified), the Potency result in test [1], in test [2], in test [3], in [4] and in test [5] was “inactive” throughout.
Take `CCN1CCN(c2cc(-c3ccc(F)cc3)c3c(n2)CCCCCC3)CC1`: the Potency entry in test [1], in [2], in [4] and in test [5] was “inactive” in each case.
With `CC(=O)OCC(=O)[C@@]1(O)CCC2C3CCC4=CC(=O)CC[C@]4(C)C3[C@@H](O)C[C@@]21C` (stereo partly specified), the Potency result in [1], in test [2], in [3], in [4], in test [5] and in test [6] was “inactive” throughout. In addition, the Potency result in [8] was “inactive”. Moreover, in test [7], the Potency was 16.5 µM (active).
Turning to `CC(C)(C)CC(=O)OCC(=O)[C@@]1(O)CC[C@H]2[C@@H]3CCC4=CC(=O)C=C[C@]4(C)[C@H]3[C@@H](O)C[C@@]21C`, the Potency entry in test [1], in test [2], in test [3], in test [4], in test [5] and in test [6] was “inactive” in each case. The Potency entry in test [9] and in [8] was “inactive” each time. The Potency in [7] is 2.33 µM (active).
Regarding `CC(C)C(=O)OCc1cccc(OC(=O)[C@@H]2N3C(=O)[C@@H](NC(=O)Cc4ccccc4)[C@H]3SC2(C)C)c1`, the Potency result in test [1], in [2], in [3], in test [4] and in test [5] was “inactive” throughout.
For the compound `O=C1c2ccccc2CCc2ccccc21`, the Potency result in [1], in [2], in test [4] and in test [5] was “inactive” in each case.
Regarding `CC(C)(C)C(O)/C=C/c1ccc2c(c1)OCO2` (stereo unspecified), the Potency result in [1], in test [2], in [3], in test [4] and in test [5] was “inactive” in each case.
Regarding `CC(=O)N(c1onc(C)c1C)S(=O)(=O)c1ccc(N)cc1`, the Potency entry in test [1], in test [2], in test [3], in [4] and in [5] was “inactive” each time.
In the case of `CCC(CN)=C(c1ccccc1)c1ccccc1`, the Potency entry in test [1], in test [2], in test [3], in test [4] and in [5] was “inactive” in each case.
For `COc1ccc2cc(C=O)ccc2c1`, the Potency result in test [1], in [2], in test [4] and in test [5] was “inactive” throughout.
As to `CN(C)[C@@H]1C(=O)C(C(N)=O)=C(O)[C@@]2(O)C(=O)C3=C(O)c4c(O)cccc4C[C@H]3C[C@@H]12`, the Potency entry in test [1], in test [2], in [3], in test [4] and in test [5] was “inactive” in each case.
Regarding `CCCC(=O)O[C@]1(C(=O)CC)CC[C@H]2[C@@H]3CCC4=CC(=O)CC[C@]4(C)[C@H]3[C@@H](O)C[C@@]21C`, the Potency result in test [1], in test [3] and in test [4] was “inactive” in each case.
With `O=C(O)Cn1cnnn1`, the Potency entry in test [1], in [2], in [3], in test [4] and in [5] was “inactive” each time.
With `COC(=O)C1=C(C)NC(COC(N)=O)=C(C(=O)OC(C)C)C1c1cccc(Cl)c1Cl` (stereo unspecified), the Potency entry in test [1], in test [2], in test [3], in test [4] and in test [5] was “inactive” each time.
Regarding `CC(C)=CCC/C(C)=C/CC/C(C)=C/C(=O)OCC(=O)[C@@]1(O)CC[C@H]2[C@@H]3CCC4=CC(=O)C=C[C@]4(C)[C@H]3[C@@H](O)C[C@@]21C`, the Potency result in [1], in test [2], in test [3], in test [4] and in test [5] was “inactive” in each case. Further, the Potency was 23.3 µM (active) in test [6] and 18.5 µM (active) in [9].
Turning to `O=C(O)c1cn(C2CC2)c2cc(Cl)c(F)cc2c1=O`, the Potency entry in [1], in test [2], in [3], in test [4] and in [5] was “inactive” in each case.
As for `CCOC(=O)c1ccc(O)c(O)c1`, the Potency entry in test [1], in [2], in test [3], in [4] and in test [5] was “inactive” in each case.
As to `CCCCN(CCN(CCCC)C(=O)N1CCOCC1)C(=O)N1CCOCC1`, the Potency entry in test [1], in test [3] and in [4] was “inactive” throughout.
Consider `CCCC(=O)OCOC(=O)C1=C(C)NC(C)=C(C(=O)OC)C1c1cccc(Cl)c1Cl` (stereo unspecified), for which the Potency entry in [1], in [2], in [3], in [4] and in [5] was “inactive” throughout.
